{
  "source": "PubChem BioAssay (NCATS)",
  "note": "Several values for one entry are separate records, joined by “and”; a condition that tells them apart may be missing. Equal entries are not always repeated. Results filed as inconclusive are left out. Activity calls are given as the source filed them. Calls come from the whole dose curve; as a rule, active = well fitted cell-killing curve with a large enough effect; inconclusive = small, poorly fitted or top-dose-only effect; inactive = flat fitted curve, though single readings scatter.",
  "data": [
    {"experiment": "Cellular viability qHTS for adrenocortical cancer (ACC) cell line NCI-H295R (AID 1963990); note: nearly all actives have a fitted effect of over 60% in size", "conditions": "CellTiter-Glo ATP luminescence, 48 h; series mostly up to 46.1 µM; activity change, negative = viability loss: at the top concentration", "description": "PI: Naris Nilubol, MD Surgical Oncology Program, National Cancer Institute (NCI) National Institute of Health (NIH), Bethesda, Maryland Adrenocortical cancer (ACC) is a rare malignancy with poor survival outcomes and few treatment options. Currently, mitotane is the only FDA-approved therapy for ACC. Although adjuvant radiation therapy is rarely utilized, it has the potential to improve survival in select cases. Through a quantitative high-throughput drug screen (qHTS), we identified auranofin (AF), a thioredoxin reductase (TXNRD) inhibitor, as a promising candidate drug. This study aims to evaluate whether AF can enhance the efficacy of radiation therapy in the treatment of ACC. Two human ACC cell lines, SW-13 and NCI-H295R, were screened using the National Center for Advancing Translational Sciences (NCATS) Pharmaceutical Collection (NPC) and the Mechanism Interrogation PlatE (MIPE) library (~4,991 compounds). CellTiter-Glo (Cat # G7570, Promega, Madison, WI) was utilized to measure cell viability. Described herein are the results of the corresponding viability assay.\nPROTOCOL TABLE (as described by Inglese J, Shamu CE and Guy RK. 2007) SEQUENCE No. (e.g., 1, 2, 3, etc.); […] (e.g., Cells, Incubation, Reagent, etc.); VALUE; DESCRIPTION. 1; Cells; 5 uL; white, solid-bottom, 1536-well tissue-culture treated plates. 2; Time; overnight culture at 37C with 5% CO2. 3; Compounds and control; 23 nL; Kalypsis pin tool (Wako USA) equipped with a 1536-well pin head to transfer to the assay plates. 4; Time; 48 hours; 37C with 5% CO2. 5; Reagent; 4 uL; CellTiter-Glo luminescent substrate mix. 6; Time; 20 min at room temperature. 7; Detection; Luminescence; ViewLux plate reader NOTES (numbers refer to Sequence numbers above) 1. NCI-H295R cells were harvested from a T175 flask and resuspended in ITS-supplemented DMEM serum-free medium at a concentration of 300 000 cells/mL. Then 5 uL of resuspended cells were dispensed into each well of white, solid-bottom, 1536-well tissue-culture-treated plates using a multidrop combi dispenser. The plates were covered with stainless steel gasket lids. 2-3. The plates were cultured overnight at 37C with 5% CO2. Twenty-three nL of compounds (eight selected concentrations from the NPC / MIPE) or positive control (10 mM stock of bortezomib) in DMSO was transferred to each well of the assay plate using a pin tool (Kalypsys, San Diego, CA, USA). The final concentration of the compounds in the 5 uL assay volume ranged from 0.5 nM to 46 uM. 4-6. After 48 hours of incubation at 37C and 5% CO2, 4 uL of CellTilter-Glo luminescent substrate mix (Promega, Madison, WI, USA) was added to each well. Then the plates were incubated for 20 minutes at room temperature. 7. After incubation, luminescence was measured using a ViewLux plate reader (PerkinElmer, Waltham, MA, USA) with a clear filter was used to measure the number of metabolically competent cells. To determine compound activity in the qHTS assay, the titration-response data for each sample was plotted and modeled by a four-parameter logistic fit yielding IC50 and efficacy (maximal response) values. Raw plate reads for each titration point were normalized relative to positive control ([…], 100% inhibition) and DMSO-only wells (basal, 0%). REFERENCES: Inglese J, Shamu CE and Guy RK, Reporting data from high throughput screening of small molecule libraries, Nature Chemical Biology, 2007, 3(8): 438-441. doi.org/10.1038/nchembio0807-438.", "values": [
      {"smiles": "NCCNc1cccc2ccccc12", "Potency": "20.6 µM (active)"},
      {"smiles": "CCC(=O)OCC(=O)C1(OC(=O)CC)C(C)CC2C3CCC4=CC(=O)C=CC4(C)C3(F)C(O)CC21C", "note": "(stereo not given)", "Potency": "4.47 µM (active)"},
      {"smiles": "C=CCN(/C=C1\\C(=O)O[C@@H](COC)[C@]2(C)C1=C(O)C(=O)C1=C2[C@@H](OC(C)=O)C[C@]2(C)C(=O)CC[C@H]12)CC=C", "Potency": "28.2 µM (active)"},
      {"smiles": "O=C(Nc1ccc(S(=O)(=O)N2CCOCC2)cc1)c1cc(Cl)ccc1NS(=O)(=O)c1ccc(Cl)s1", "Potency": "20.6 µM (active) and 25.1 µM (active)"},
      {"smiles": "CN1C(=O)[C@@H](NC(=O)c2cc(Cc3ccccc3)on2)COc2ccccc21", "activity change, negative = viability loss": "-6.6% (inactive)"},
      {"smiles": "O=C1NC(=O)/C(=C/c2ccc3nccnc3c2)S1", "activity change, negative = viability loss": "-24.2% (inactive)"},
      {"smiles": "OCCOCCN1CCN(C(c2ccccc2)c2ccc(Cl)cc2)CC1", "note": "(stereo not given)", "activity change, negative = viability loss": "-29.3% (inactive)"},
      {"smiles": "C[C@H](N)C(=O)N[C@@H](C)C(=O)NC1[C@H]2CN(c3nc4c(cc3F)c(=O)c(C(=O)O)cn4-c3ccc(F)cc3F)C[C@@H]12", "note": "(stereo not given in full)", "activity change, negative = viability loss": "-15.9% (inactive)"},
      {"smiles": "C[C@H]1[C@H](C)CC[C@]2(C(=O)O)CC[C@]3(C)C(=CC[C@@H]4[C@@]5(C)C[C@@H](O)[C@H](O)[C@@](C)(CO)[C@@H]5CC[C@]43C)[C@H]12", "activity change, negative = viability loss": "-12.5% (inactive)"},
      {"smiles": "O=C(Nc1ccccc1)OCC(CN1CCCCC1)OC(=O)Nc1ccccc1", "note": "(stereo not given)", "Potency": "23.1 µM (active)"},
      {"smiles": "CN(C)CCOC(c1ccccc1)c1ccc(Br)cc1", "note": "(stereo not given)", "Potency": "13 µM (active)"},
      {"smiles": "NNC(=O)CP(=O)(c1ccccc1)c1ccccc1", "Potency": "16.4 µM (active)"},
      {"smiles": "CCOC(=O)C1=C(C)NC(C)=C(C(=O)OC)C1c1cccc([N+](=O)[O-])c1", "note": "(stereo not given)", "Potency": "16.4 µM (active)"},
      {"smiles": "Cc1cnc(Nc2ccc(F)cc2Cl)nc1-c1c[nH]c(C(=O)NC(CO)c2cccc(Cl)c2)c1", "note": "(stereo not given)", "Potency": "8.91 µM (active)"},
      {"smiles": "Cc1nc2n(c(=O)c1CCN1CCC(C(=O)c3ccc(F)cc3)CC1)CCS2", "activity change, negative = viability loss": "-28.2% (inactive)"},
      {"smiles": "c1ccc2occc2c1", "activity change, negative = viability loss": "-22.6% [at 92.7 µM] (inactive)"},
      {"smiles": "CS[C@H]1SC[C@@H]2C(=O)N(C)[C@H](C(C)C)C(=O)OC[C@H](NC(=O)c3cnc4ccccc4n3)C(=O)N[C@H](C)C(=O)N(C)[C@H]1C(=O)N(C)[C@H](C(C)C)C(=O)OC[C@H](NC(=O)c1cnc3ccccc3n1)C(=O)N[C@H](C)C(=O)N2C", "Potency": "0.1 µM (active)"},
      {"smiles": "NC(=O)c1ccc2nc(-c3ccc(C4(N)CCC4)cc3)c(-c3ccccc3)n2n1", "Potency": "6.31 µM (active)"},
      {"smiles": "CCCCOC(=O)c1ccc(N)cc1", "activity change, negative = viability loss": "-16.9% (inactive)"},
      {"smiles": "NC1=NCC2c3ccccc3Cc3ccccc3N12", "note": "(stereo not given)", "activity change, negative = viability loss": "-21.4% (inactive)"},
      {"smiles": "COC(=O)N(CC(=O)O)Cc1cccc(OCc2nc(-c3ccc(Cl)cc3)oc2C)c1", "activity change, negative = viability loss": "-17.1% (inactive)"},
      {"smiles": "COc1ccc2c(c1)C(=O)N(CCc1ccc(S(=O)(=O)NC(=O)NC3CCCCC3)cc1)C(=O)C2(C)C", "activity change, negative = viability loss": "-19.5% (inactive)"},
      {"smiles": "O=C(c1ccc(F)cc1)C1CCN(CCn2c(=S)[nH]c3ccccc3c2=O)CC1", "activity change, negative = viability loss": "-13.9% (inactive)"},
      {"smiles": "COc1ccc(S(=O)(=O)NCc2ccc(C(=O)NCCc3ccc(Cl)cn3)cc2)cc1", "activity change, negative = viability loss": "-20.4% (inactive)"},
      {"smiles": "O=C1NCN(c2ccccc2)C12CCN(CCCC(c1ccc(F)cc1)c1ccc(F)cc1)CC2", "Potency": "3.26 µM (active)"},
      {"smiles": "CCOC(=O)N1CCC(Nc2ccc(Cl)cc2N)CC1", "Potency": "16.4 µM (active)"},
      {"smiles": "Cc1ccc(NC(=O)c2ccc(CN3CCN(C)CC3)cc2)cc1Nc1nccc(-c2cccnc2)n1", "Potency": "25.1 µM (active)"},
      {"smiles": "CCN(CC)CCCN(c1ccccc1)C1Cc2ccccc2C1", "Potency": "25.9 µM (active)"},
      {"smiles": "CC(=O)NCC(=O)N1[C@@H]2CC[C@H]1c1ccc(Nc3ncc(C(F)(F)F)c(NC4CCC4)n3)cc12", "Potency": "4.47 µM (active)"},
      {"smiles": "CC(O)c1cc(C(=O)N[C@@H](C)Cn2ccc(-c3ccc(C#N)c(Cl)c3)n2)n[nH]1", "note": "(stereo not given in full)", "activity change, negative = viability loss": "0.758% (inactive)"},
      {"smiles": "Nc1ncnc2c1c(COc1cccc(Cl)c1)nn2C1CCOCC1", "activity change, negative = viability loss": "-23.2% (inactive)"},
      {"smiles": "O=C(C1CCCCC1)N1CC(=O)N2CCCc3ccccc3C2C1", "note": "(stereo not given)", "Potency": "29.1 µM (active)"},
      {"smiles": "CCCCOc1cc(C(=O)NCCN(CC)CC)c2ccccc2n1", "Potency": "20.6 µM (active)"},
      {"smiles": "N[C@H](C(=O)O)[C@@H](O)c1ccc(O)c(O)c1", "activity change, negative = viability loss": "-18.1% (inactive)"},
      {"smiles": "Nc1nccc(-c2c(-c3ccc(F)cc3)ncn2C2CCCCC2)n1", "activity change, negative = viability loss": "-27.6% (inactive)"},
      {"smiles": "CC(=C(CCOC(=O)C(C)C)SSC(CCOC(=O)C(C)C)=C(C)N(C=O)Cc1cnc(C)nc1N)N(C=O)Cc1cnc(C)nc1N", "activity change, negative = viability loss": "-16.7% (inactive)"},
      {"smiles": "O=C(CCBr)N1CCN(C(=O)CCBr)CC1", "activity change, negative = viability loss": "-12.9% (inactive)"},
      {"smiles": "CC#CC(=O)N1CCC[C@H]1c1nc(-c2ccc(C(=O)Nc3ccccn3)cc2)c2c(N)nccn12", "activity change, negative = viability loss": "-28.9% [at 20 µM] (inactive)"},
      {"smiles": "NC(=O)c1c(OCc2c(F)cc(Br)cc2F)nsc1NC(=O)NCCCCN1CCCC1", "Potency": "22.4 µM (active)"},
      {"smiles": "C=CC[N+]1([C@H]2C[C@H]3[C@@H]4CC[C@H]5C[C@H](O)[C@@H](N6CCOCC6)C[C@]5(C)[C@H]4CC[C@]3(C)[C@H]2OC(C)=O)CCCC1", "activity change, negative = viability loss": "-24.1% (inactive)"}
    ]}
  ]
}
